In one experiment the test system is C2A. Description: qHTS profiling for inhibitors of Plasmodium falciparum proliferation (AID 504749). Note: nearly all actives have a fitted effect of over 60% in size. Note: potency is the fitted concentration of half-maximal effect. Conditions: P. falciparum in erythrocytes, SYBR Green DNA, 72 h; series mostly up to 28.7 µM. A digest of the protocol: (§1)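 Each compound contacts P. falciparum-infected red blood cells for 72 h at 37 C; lysis buffer (Tris, EDTA, saponin, Triton X, SYBR Green I) is added and fluorescence measured next morning; values normalized to controls.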
(In general: Quantitative high-throughput screening tests each substance at several concentrations.)

The test system of another experiment is CP237. Described as above. Conditions: P. falciparum in erythrocytes, SYBR Green DNA, 72 h; series mostly up to 28.7 µM. A digest of the protocol:
as §1

For a further experiment, the system named is CP260. The description is as above. Conditions: P. falciparum in erythrocytes, SYBR Green DNA, 72 h; series mostly up to 28.7 µM. A digest of the protocol: as §1
Another experiment relates to Dd2. The experiment is described as above. Conditions: P. falciparum in erythrocytes, SYBR Green DNA, 72 h; series mostly up to 28.7 µM. A digest of the protocol:
as §1

Another experiment deals with SC27B. The description is as above. Conditions: P. falciparum in erythrocytes, SYBR Green DNA, 72 h; series mostly up to 28.7 µM. A digest of the protocol:
as §1

Experiment [1] can be described thus: Cell Viability - BJ (AID 421; calls by dose curve;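 note: potency is the fitted concentration of half-maximal effect; cells exposed to compound for 40 hours at 37 °C before readout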). To be noted: BJ fibroblast viability, qHTS. A digest of the protocol:
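Normal human BJ foreskin fibroblasts, 1500/well in complete medium, treated 40 hr at 37 °C. Cellular ATP by CellTiter-Glo luminescence; normalized to DMSO and 100 uM tamoxifen, AC50 from Hill fit.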

Experiment [2] can be described thus: Cell Viability - MRC5 (AID 434; calls by dose curve;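 note: potency is the fitted concentration of half-maximal effect; potency reflects cytotoxicity seen as loss of intracellular ATP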). To be noted: MRC5 lung fibroblast viability, qHTS. A digest of the protocol:
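ATP luminescence read-out (CellTiter-Glo, 20 min RT) after 40 hr, 37 °C compound exposure of 1500 MRC5 cells/well. Data normalized to DMSO (basal) and 100 uM tamoxifen (100% inhibition); AC50 from standard Hill equation.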

Experiment [3] can be described thus: Cell Viability - SK-N-SH (AID 435; calls by dose curve;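 note: potency is the fitted concentration of half-maximal effect; compound exposure lasted 40 h at 37 °C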). To be noted: SK-N-SH neuroblastoma cell viability qHTS. A digest of the protocol:
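SK-N-SH human neuroblastoma cells (1500/well) were exposed to compounds in complete medium for 40 h at 37 °C, and intracellular ATP was then measured by CellTiter-Glo luminescence. AC50 was taken from Hill fits, normalized to DMSO and 100 uM tamoxifen.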

Experiment [4] in a line: Cell Viability - NIH 3T3 (AID 541).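 Note: plate controls were DMSO alone for no effect and tamoxifen positive control for full effect; nearly all actives have a fitted effect of over 25% in size.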 To be noted: NIH 3T3 cell viability, qHTS; activity change, negative = cytotoxicity: at 92.2 µM (top of the series). A digest of the protocol:
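Intracellular ATP (CellTiter-Glo luminescence, 20 min at room temperature) measured after 40 hr compound exposure at 37 °C of 1000 NIH 3T3 mouse fibroblasts/well in complete medium; AC50 derived by Hill-equation modelling of qHTS concentration-response curves.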

Experiment [5] can be described thus: Cell Viability - HUV-EC-C (AID 542). Note: % is set by controls: 0 for no effect and ±100 for the full control effect; nearly all actives have a fitted effect of over 35% in size. A digest of the protocol:
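CellTiter-Glo luminescence measured ATP loss in HUV-EC-C cells (1000/well) after 40 hr compound exposure at 37 °C, in complete culture medium. Concentration-response data were Hill-fitted to give AC50.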

Experiment [6] can be described thus: Cell Viability - Mesenchymal (AID 546).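 Note: cells exposed to compound for 40 hours before reading; 0% = DMSO only and -100% = 100 µM tamoxifen.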 Conditions: mesenchymal cells viability, qHTS; activity change, negative = cytotoxicity: at 91.7 µM (top of the series). A digest of the protocol:
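Human renal mesenchymal cells (glomerulus-derived), 1000 cells/well, 5 hr 37 °C pre-incubation; compound 40 hr, 37 °C; CellTiter-Glo, 20 min RT; luminescence; AC50 via Hill equation.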

Experiment [7] can be described thus: Cellular Toxicity (caspase-3) HepG2 (AID 654).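 Note: cells exposed to compound for 16 hours before reading; 0% = DMSO alone and 100% = caspase signal from 100 µM tamoxifen.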 A digest of the protocol:
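Caspase 3/7 activation is measured as a luminescence increase (aminoluciferin substrate) after 16 h compound exposure of human hepatocarcinoma HepG2 cells. AC50 values are Hill fits, scaled between DMSO baseline and 100 uM tamoxifen stimulation.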

Experiment [8] can be described thus: Cellular Toxicity (caspase-3) HUV-EC-C (AID 656).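 Note: 0% = DMSO basal and 100% = 100 µM tamoxifen.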 A digest of the protocol: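 HUV-EC-C endothelial cells, 1000/well, were pre-incubated 5 hr at 37°C, then exposed to compounds for 16 hr at 37°C. Caspase-Glo 3/7 luminescence was read after 20 min at room temperature. AC50 came from Hill fits, normalized to DMSO and 100 uM tamoxifen.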
A short description of experiment [9]: Cellular Toxicity (caspase-3) SHSY5Y (AID 657). A digest of the protocol:
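SH-SY5Y human neuroblastoma cells (1500/well) were treated with compounds for 16 h at 37 °C, then Caspase-Glo 3/7 luminescence was read after 1 h at room temperature. Data normalized to DMSO and 10 uM staurosporine; AC50 from Hill fits.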

Experiment [10] can be described thus: qHTS Assay for Identification of Small Molecule Inducers of Hypoxia Response (AID 2120; active = well fitted curve in the direction sought with a large enough effect in the signal ratio, with a control signal flat, not every such curve was filed as active; the % refers to the signal ratio; note: 0% is about no effect). A digest of the protocol: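 Reporter induction read as the CCF4 blue/green (460nm/530nm) emission ratio after 2.5 h dye loading at room temperature. ME-180 HRE-beta-lactamase cells received titrated compounds for 17 h at 37 degrees Celsius; AC50 values derived.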
Experiment [11] concerns the target Peroxisome proliferator-activated receptor gamma (Homo sapiens) (UniProt P37231). Description: qHTS assay for small molecule agonists of peroxisome proliferator-activated receptor gamma signaling (AID 588536; active = well fitted curve in the direction sought with a large enough effect in the signal ratio, with a control signal flat, not every such curve was filed as active; the % refers to the signal ratio;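 note: 0% = DMSO basal wells and 100% = rosiglitazone at 2 µM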). A digest of the protocol: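 Cells were plated and held 6–6.5 h at 37 C, then compounds were added as a titration series. After a further 16 h, CCF4 dye was loaded for 2 h at room temperature and emission at 460/530 nm recorded.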

In experiment [12] the target is Thyroid hormone receptor beta (Homo sapiens) (UniProt P10828). Put plainly: qHTS assay for small molecule agonists of thyroid hormone receptor beta signaling (AID 588545; calls by dose curve;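 note: 0% = DMSO only and 100% = 10 nM T3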). A digest of the protocol:
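Beta-lactamase reporter activity under TR response element control is measured in HEK 293 cells after 18 hrs compound exposure. Signal is ratiometric CCF4 fluorescence, 460/530 nm.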

For experiment [13] the target is unchanged. Description: qHTS assay for small molecule antagonists of thyroid hormone receptor beta signaling (AID 588547; active = well fitted inhibition curve with a large enough effect in the signal ratio, with a control signal flat, not every such curve was filed as active; the % refers to the signal ratio;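 note: cells stimulated with 0.4 nM T3 agonist during compound exposure; % is set by controls: 0 for no effect and ±100 for the full control effect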). Conditions: TR-UAS-bla HEK293, beta-lactamase ratio, antagonist mode, 18 h. A digest of the protocol: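 TR-UAS-bla GripTite HEK293 cells in 2% charcoal/dextran FBS medium; compounds 0.59 nM to 92 uM with T3 at 0.4nM final, 18 h at 37 C. Beta-lactamase read by CCF4 fluorescence (460/530 nm); Hill fits gave IC50 and efficacy.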

For experiment [14], the target named is Voltage-gated inwardly rectifying potassium channel KCNH2 (Homo sapiens) (UniProt Q12809). Description: qHTS Assay for Small Molecule Inhibitors of the Human hERG Channel Activity (AID 588834).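 Note: top concentration of the series differs between compounds; % is set by controls: 0 for no effect and ±100 for the full control effect; lower thallium flux fluorescence means stronger hERG block; nearly all actives have a fitted effect of over 50% in size.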 A digest of the protocol: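 In hERG-transduced U2OS cells, dye-loaded for 1 hr at room temperature in dark, test compounds incubated 10 min at 37 °C before thallium stimulation. AC50 values derived by Hill modelling of concentration-response.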
Sequence of Voltage-gated inwardly rectifying potassium channel KCNH2 (Homo sapiens) (Q12809 whole entry, looked up): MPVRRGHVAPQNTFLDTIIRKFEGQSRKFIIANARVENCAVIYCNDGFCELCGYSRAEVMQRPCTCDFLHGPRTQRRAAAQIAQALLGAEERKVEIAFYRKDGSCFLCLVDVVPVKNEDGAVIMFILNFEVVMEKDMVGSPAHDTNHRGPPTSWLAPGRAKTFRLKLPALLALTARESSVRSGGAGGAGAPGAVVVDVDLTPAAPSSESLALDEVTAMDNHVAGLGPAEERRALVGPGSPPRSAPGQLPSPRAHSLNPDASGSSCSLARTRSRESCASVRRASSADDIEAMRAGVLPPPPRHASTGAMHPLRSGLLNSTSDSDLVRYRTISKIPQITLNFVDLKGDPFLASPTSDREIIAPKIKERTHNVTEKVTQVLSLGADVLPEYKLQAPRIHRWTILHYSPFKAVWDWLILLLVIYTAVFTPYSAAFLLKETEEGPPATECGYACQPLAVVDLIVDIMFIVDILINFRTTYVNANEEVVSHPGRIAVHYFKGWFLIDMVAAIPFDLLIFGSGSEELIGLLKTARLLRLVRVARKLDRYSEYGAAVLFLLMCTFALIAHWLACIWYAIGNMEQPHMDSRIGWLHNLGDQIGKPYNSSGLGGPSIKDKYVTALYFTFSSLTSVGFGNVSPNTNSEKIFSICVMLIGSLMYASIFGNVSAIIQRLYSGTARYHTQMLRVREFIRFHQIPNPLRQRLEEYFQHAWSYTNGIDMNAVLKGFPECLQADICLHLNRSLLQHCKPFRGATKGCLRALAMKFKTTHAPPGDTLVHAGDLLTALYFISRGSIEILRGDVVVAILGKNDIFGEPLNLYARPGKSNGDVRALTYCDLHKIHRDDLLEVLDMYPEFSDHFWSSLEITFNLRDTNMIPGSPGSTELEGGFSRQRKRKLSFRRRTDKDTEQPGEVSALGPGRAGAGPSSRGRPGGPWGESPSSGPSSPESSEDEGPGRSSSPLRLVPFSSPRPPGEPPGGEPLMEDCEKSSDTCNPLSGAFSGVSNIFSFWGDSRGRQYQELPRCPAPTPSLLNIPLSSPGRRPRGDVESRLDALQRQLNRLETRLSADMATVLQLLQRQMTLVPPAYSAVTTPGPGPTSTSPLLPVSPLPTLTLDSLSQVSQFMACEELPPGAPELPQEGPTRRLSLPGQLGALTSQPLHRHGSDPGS

The target in experiment [15] is Nuclear receptor subfamily 1 group I member 2 (Rattus norvegicus) (UniProt Q9R1A7). Put plainly: qHTS assay for small molecule activators of the rat pregnane X receptor (rPXR) signaling pathway (AID 651751; call rule not given here; note: 0% is about no effect). To be noted: rPXR reporter cells, luciferase (One-Glo), 24 h.
Sequence of Nuclear receptor subfamily 1 group I member 2 (Rattus norvegicus) (Q9R1A7 whole entry, looked up): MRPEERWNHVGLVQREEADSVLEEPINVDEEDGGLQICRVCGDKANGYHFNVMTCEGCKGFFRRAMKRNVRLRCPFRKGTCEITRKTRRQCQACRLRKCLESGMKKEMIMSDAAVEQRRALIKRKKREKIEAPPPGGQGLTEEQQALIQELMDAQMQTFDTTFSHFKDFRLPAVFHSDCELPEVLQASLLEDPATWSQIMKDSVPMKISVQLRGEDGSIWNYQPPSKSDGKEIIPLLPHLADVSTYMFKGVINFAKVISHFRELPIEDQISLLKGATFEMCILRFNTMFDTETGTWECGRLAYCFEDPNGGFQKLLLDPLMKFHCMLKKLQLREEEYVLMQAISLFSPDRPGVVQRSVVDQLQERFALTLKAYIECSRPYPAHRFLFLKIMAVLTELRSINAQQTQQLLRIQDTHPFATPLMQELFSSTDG

Several values for one entry are separate records, joined by “and”; a condition that tells them apart may be missing. Equal values may be shown once. Unmarked numbers belong to inactive results. Inconclusive results are not listed. Activity calls are given as the source filed them. Unless noted, calls come from the whole dose curve; as a rule, active = well fitted curve in the direction sought with a large enough effect; inconclusive = small, poorly fitted or top-dose-only effect, or another doubt; inactive = no such curve, though single readings can be large; an effect the other way counts as inactive or inconclusive.

Here are results for 9 molecules from PubChem BioAssay (NCATS).

Sequence of Peroxisome proliferator-activated receptor gamma (Homo sapiens) (P37231 whole entry, looked up): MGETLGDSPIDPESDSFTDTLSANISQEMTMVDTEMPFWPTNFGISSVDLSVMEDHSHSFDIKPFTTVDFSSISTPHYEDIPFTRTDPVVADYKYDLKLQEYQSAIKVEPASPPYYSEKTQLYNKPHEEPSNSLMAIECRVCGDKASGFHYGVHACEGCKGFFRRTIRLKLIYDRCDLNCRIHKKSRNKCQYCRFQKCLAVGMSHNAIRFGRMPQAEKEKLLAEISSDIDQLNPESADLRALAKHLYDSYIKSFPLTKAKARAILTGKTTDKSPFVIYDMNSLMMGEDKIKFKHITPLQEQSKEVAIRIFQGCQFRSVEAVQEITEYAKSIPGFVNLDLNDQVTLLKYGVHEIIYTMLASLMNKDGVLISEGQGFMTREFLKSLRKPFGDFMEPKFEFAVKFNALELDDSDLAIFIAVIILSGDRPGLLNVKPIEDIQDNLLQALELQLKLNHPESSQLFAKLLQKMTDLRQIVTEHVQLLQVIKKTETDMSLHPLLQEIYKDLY
Sequence of Thyroid hormone receptor beta (Homo sapiens) (P10828 whole entry, looked up): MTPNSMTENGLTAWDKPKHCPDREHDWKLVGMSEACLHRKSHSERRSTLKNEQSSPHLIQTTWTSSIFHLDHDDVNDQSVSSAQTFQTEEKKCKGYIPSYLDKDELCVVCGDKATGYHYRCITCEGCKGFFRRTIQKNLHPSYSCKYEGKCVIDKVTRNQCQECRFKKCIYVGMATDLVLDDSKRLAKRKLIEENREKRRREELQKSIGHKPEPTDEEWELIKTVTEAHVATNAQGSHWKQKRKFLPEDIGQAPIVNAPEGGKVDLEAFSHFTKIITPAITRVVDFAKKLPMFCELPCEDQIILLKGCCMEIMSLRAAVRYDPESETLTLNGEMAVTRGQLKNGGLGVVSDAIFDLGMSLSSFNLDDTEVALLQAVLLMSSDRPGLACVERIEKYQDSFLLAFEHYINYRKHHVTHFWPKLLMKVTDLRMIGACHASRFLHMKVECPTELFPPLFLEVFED

As for `CC1CCC(C(C)C)C(OC(=O)c2ccccc2O)C1` (stereo not drawn), the Potency result with C2A, in the experiment on CP237, with CP260, with Dd2 and in the experiment with SC27B was “inactive” in each case.
`CCN1/C(=C/C=C/C=C/c2sc3ccccc3[n+]2CC)Sc2ccccc21`: the Potency is 3.55 µM (active) in the experiment on C2A; 1.58 µM (active) in the experiment with CP237; 0.631 µM (active) in the experiment with CP260; 2.24 µM (active) in the experiment on Dd2; 6.31 µM (active) in the experiment on SC27B.
The matching figures for `CC(=O)O[C@@]12CO[C@@H]1C[C@H](O)[C@@]1(C)C(=O)[C@H](O)C3=C(C)[C@@H](OC(=O)C(O)[C@@H](NC(=O)OC(C)(C)C)c4ccccc4)C[C@@](O)([C@@H](OC(=O)c4ccccc4)[C@H]21)C3(C)C` (stereo partly drawn): 0.0316 µM (active), 0.0178 µM (active), 0.0251 µM (active), 0.01 µM (active) and 0.199 µM (active).
The matching figures for `Cc1cc(CC(C)CC(C)(C)C)n(O)c(=O)c1` (stereo not drawn): 2.51 µM (active), 2.82 µM (active), 3.16 µM (active), 7.94 µM (active) and 2.82 µM (active).
For `CCC(=O)O[C@@H](OP(=O)(CCCCc1ccccc1)CC(=O)N1C[C@H](C2CCCCC2)C[C@H]1C(=O)O)C(C)C` (stereo partly drawn), the Potency entry in the experiment on C2A, in the experiment with CP237, with CP260, with Dd2 and with SC27B was “inactive” in each case.
Regarding `CO[C@@H]1[C@@H](OC2OC(C)C(OC3CC(C)(O)C(OC(=O)CC(C)C)C(C)O3)C(N(C)C)C2O)[C@@H](CC=O)C[C@@H](C)C(=O)/C=C\C2O[C@H]2C[C@@H](C)OC(=O)C[C@H]1OC(C)=O` (stereo partly drawn), the Potency with C2A was 10 µM (active); in the experiment with CP237, 10 µM (active); with CP260 it was 7.94 µM (active); in the experiment with Dd2, 0.891 µM (active); in the experiment with SC27B, 10 µM (active).
As for `O=C1CCc2ccccc2O1`, the Potency in experiment [1], in experiment [2] and in experiment [3] was greater than 92 µM throughout. The Potency result in experiment [4] and in [14] was “inactive” throughout. Besides, the molecule was classed as inactive in [5], in [7], in experiment [8], in experiment [9], in experiment [10] and in [11]. In addition, the molecule was called inactive in [12]. In experiment [6], the activity change, negative = cytotoxicity is 7.71%. In experiment [13], the activity change % (negative = inhibition) is -1.36%. Besides, in [15], the max response was 3.11%.
With `CO/N=C(/C(=O)N[C@@H]1C(=O)N2C(C(=O)O)=CCS[C@H]12)c1csc(N)n1`, the Potency result in the experiment on C2A, in the experiment with CP237, with CP260, with Dd2 and in the experiment with SC27B was “inactive” each time.
On to `Cc1cccc(O)c1`, for which the result in experiment [11] was inactive. The activity change % (negative = inhibition) in experiment [13] was -9.11% and -4.09%. Also, the max response in [15] is -3.23% and 0.598%.
